Values without a mark were called inactive. Inconclusive results are not listed. Active and inactive are the calls of the source. Unless noted, calls follow the shape of the dose curve; as a rule, active = well fitted curve in the direction sought with a large enough effect; inconclusive = small, poorly fitted or top-dose-only effect, or another doubt; inactive = no such curve, though single readings can be large; an effect the other way counts as inactive or inconclusive.
How the values were obtained:
[1] = molecular target: Lysosomal acid glucosylceramidase (Homo sapiens) (UniProt P04062); assay: Glucocerebrosidase-p2 (AID 348; in the data active = potency below about 10 µM; also: potency is read from the fitted curve at half-maximal effect); settings: purified GBA, blue fluorogenic substrate, 40 min
How it was run: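 Compounds titrated from 0.6 nM upwards against 0.2 nM enzyme in pH 5.9 citric acid/KH2PO4, taurocholate, tween-20; blue fluorogenic substrate 80 uM, 40 min room temperature, stopped and read Ex 365/Em 440 for AC50.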

[2] = AP1 Signaling Pathway (AID 357; active = well fitted curve in either direction with a large enough effect, not every such curve was filed as active; also: % is scaled to controls: 0 for no effect and ±100 for the full control effect); settings: ME-180 AP-1-bla reporter, EGF-induced, beta-lactamase ratio, 5 h; at 7.69 µM (top of the series) unless noted
How it was run: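 Titration-series screen for positive or negative modulators of EC50 EGF-induced signaling in ME-180 cells carrying an AP-1-driven beta-lactamase reporter. After 5 hours at 37 degrees Celsius, CCF4 460nm/530nm emission ratio gave %Activity; AC50 values derived.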

[3] = NFAT Signaling Pathway (AID 444; active = well fitted curve in either direction with a large enough effect, not every such curve was filed as active;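 also: carbachol stimulus at about its EC50 of 1 µM final; % is scaled to controls: 0 for no effect and ±100 for the full control effect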); settings: Jurkat NFAT-bla M1, carbachol, beta-lactamase ratio, 5 h; at 7.69 µM (top of the series) unless noted
How it was run: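 Read-out: CCF4 FRET ratio (460 nm/530 nm) after 1 h RT dye loading, used for %activity and AC50 from titration series. Cells: Jurkat NFAT-β-lactamase/M1 line, treated with compound plus 1 uM carbachol for 5 h, 37 °C.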

[4] = Stat Signaling Pathway (AID 446; active = well fitted curve in either direction with a large enough effect, not every such curve was filed as active;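 also: ME-180 cervical cancer cells given 40 pM IL-6 alongside compound; SIE-controlled beta-lactamase reporter measured as 460/530 nm FRET emission ratio; % is scaled to controls: 0 for no effect and ±100 for the full control effect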); settings: ME-180 SIE beta-lactamase reporter, IL-6 stimulated, 5 h; series mostly up to 7.69 µM
How it was run: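 IL-6/STAT signaling read in ME-180 cells via an SIE beta-lactamase reporter. Stimulus was 40 pM IL-6 (its AC50) for 5 hrs, so both activation and inhibition register.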

[5] = molecular target: Glucocorticoid receptor (Homo sapiens) (UniProt P04150); assay: GR-GFP Redistribution (AID 450;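 active = compounds whose dose series gives a full or clear partial fitted curve of increased nuclear translocation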; also: potency is read from the fitted curve at half-maximal effect); settings: U2OS GR-GFP nuclear translocation, laser cytometry, 2 h
[6] = molecular target: Glucocorticoid receptor (Homo sapiens) (UniProt P04150); assay: GR-EFC Redistribution (AID 451; calls by dose curve; also: potency is read from the fitted curve at half-maximal effect); settings: CHO-K1 GR-EFC translocation, beta-gal luminescence, 2 h
How it was run: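 Translocation of GR-ED fusion to nuclear EA restores b-gal, read by luminescence after 1 h room-temperature detection. Engineered CHO-K1 biosensor cells, 1,000/well, exposed 2 h at 37 C to titrations up to 46 uM final.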

[7] = molecular target: 3',5'-cyclic-AMP phosphodiesterase 4B (Homo sapiens) (UniProt Q07343); assay: qHTS Assay for Inhibitors of PDE-IV (AID 607; active = well fitted activation curve with a large enough effect in the main read-out, with a control signal flat, not every such curve was filed as active; also: % of control where 0% means no effect); settings: HEK293 ACTOne CNG channel cells, membrane potential fluorescence; series mostly up to 22.9 µM
How it was run: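 Live HEK293 cells with a modified cyclic nucleotide-gated (CNG) channel report intracellular cAMP via membrane-potential dye fluorescence (ex 535/em 590 nm). Endogenous PDE-IV was targeted. Compounds were tested at up to 22.9 uM final; RO 20-1724 100 uM served as control.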

[8] = molecular target: Dual specificity protein kinase CLK4 (Homo sapiens) (UniProt Q9HAZ1); assay: qHTS Assay for Inhibitors of CDC-like Kinase 4 (Kinase-Glo Assay) (AID 1770); settings: recombinant Clk4, Kinase-Glo ATP depletion luminescence; series mostly up to 66.7 µM; also: nearly all actives have a fitted effect of over 65% in size; also: potency is read from the fitted curve at half-maximal effect
How it was run: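 Recombinant human Clk4 (25 nM) phosphorylated RS repeat peptide (100 uM) with 1 uM ATP in Tris pH 7.5/MgCl2/EGTA/DTT/Triton buffer for 4.5 h at room temperature. Residual ATP was quantified by Kinase-Glo luciferase luminescence.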

[9] = molecular target: Dual specificity protein kinase CLK4 (Homo sapiens) (UniProt Q9HAZ1); assay: qHTS Assay for Inhibitors of CDC-like Kinase 4 (ADP-Glo Assay) (AID 1771); settings: recombinant CLK4, ADP-Glo luminescence; series mostly up to 80 µM; also: nearly all actives have a fitted effect of over 70% in size; also: potency is read from the fitted curve at half-maximal effect
How it was run: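 Kinase reaction: Clk4 at 25 nM, RS repeat peptide substrate at 100 uM, ATP at 1 uM, 1 hr, room temperature. Product ADP detected as luciferase signal via ADP-Glo.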

[10] = molecular target: Dual specificity protein kinase CLK4 (Homo sapiens) (UniProt Q9HAZ1); assay: qHTS Assay for Inhibitors of CDC-like Kinase 4 (ADP-FP Assay) (AID 1795); settings: Transcreener ADP fluorescence polarization; series mostly up to 50 µM; also: nearly all actives have a fitted effect of over 60% in size; also: potency is read from the fitted curve at half-maximal effect
How it was run: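 Recombinant human Clk4 (6.25 nM) phosphorylated RS repeat peptide (100 uM) with 1 uM ATP in Tris pH 7.5/MgCl2/EGTA/DTT/Triton buffer for one hour. ADP was quantified by Transcreener competitive fluorescence polarization against an ADP calibration curve.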

[11] = molecular target: Ubiquitin carboxyl-terminal hydrolase 1 (Homo sapiens) (UniProt O94782); assay: Inhibitors of USP1/UAF1: Pilot qHTS (AID 504865); settings: purified USP1/UAF1, Ub-rhodamine cleavage fluorescence; series mostly up to 54.9 µM;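 also: rhodamine fluorescence freed from ubiquitin-rhodamine substrate followed over time; top concentration of the series differs between compounds; % is scaled to controls: 0 for no effect and ±100 for the full control effect; nearly all actives have a fitted effect of over 35% in size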
How it was run: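 USP1/UAF1 complex (1nM) preincubated with compound 15 min at room temperature, then Ub-Rho substrate (150nM final) added. Fluorescence read kinetically at 480/540 nm, 6 reads every 60 seconds. Buffer: 50mM HEPES pH 7.8, 0.5mM EDTA, 0.1 mg/ml BSA, 1mM TCEP, 0.01% Tween-20.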

[12] = molecular target: Cytochrome P450 1A2 (Homo sapiens) (UniProt P05177); assay: p450-cyp1a2 (AID 410; calls by dose curve; also: potency is read from the fitted curve at half-maximal effect;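 as to activity change, negative = inhibition: -100% = full effect of reference inhibitor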); settings: recombinant CYP1A2, luciferin-ME demethylation, luminescence; series mostly up to 57 µM
How it was run: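 Inhibition was calculated relative to 57 uM furafylline (full inhibition). The reaction used human CYP1A2 at 20nM with Luciferin-ME at its Km, 100uM, driven by an NADPH-regenerating system for 60 min at room temperature.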

[13] = molecular target: Mitogen-activated protein kinase 10 (Mus musculus) (UniProt Q61831); assay: JNK3 AlphaScreen Assay (AID 530; active = well fitted curve in either direction with a large enough effect, not every such curve was filed as active;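 also: kinase came from lysate of stimulated human HepG2 cells; signal reports phosphorylation of biotinylated GST-cJun 1-79 at Ser73 with 10 µM ATP; % is scaled to controls: 0 for no effect and ±100 for the full control effect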); settings: JNK3 lysate, c-Jun phosphorylation; series mostly up to 57.1 µM
How it was run: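 Room-temperature AlphaScreen kinase assay; pre-activated HepG2 lysate as JNK3 source, biotin-GST-cJun(1-79) substrate, 10 uM ATP, compound 15 min preincubation.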

[14] = molecular target: Cytochrome P450 3A4 (Homo sapiens) (UniProt P08684); assay: qHTS Assay for Inhibitors and Substrates of Cytochrome P450 3A4 (AID 884); settings: recombinant CYP3A4, Luciferin-PPXE luminescence; series mostly up to 57.1 µM; also: nearly all actives have a fitted effect of over 50% in size; also: potency is read from the fitted curve at half-maximal effect
How it was run: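 20 nM human CYP3A4 with 25 uM Luciferin-PPXE (at KM) in 200 mM KPO4, preincubated 10 min with compound; NADPH regeneration started a 60 min RT reaction. Luciferin detected by luminescence, normalized to 57 uM ketoconazole as full inhibition.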

[15] = molecular target: Cytochrome P450 3A4 (Homo sapiens) (UniProt P08684); assay: qHTS Assay for Activators of Cytochrome P450 3A4 (AID 885); settings: recombinant CYP3A4, Luciferin-PPXE luminescence, 60 min; series mostly up to 57.1 µM; also: nearly all actives have a fitted effect of over 65% in size
How it was run: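 Quantitative HTS format: compounds preincubated with 20nM human CYP3A4 and Luciferin-PPXE substrate at KM, reaction started by NADPH regeneration, stopped after 60 min, luciferase luminescence read 20 min later.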

[16] = molecular target: Cytochrome P450 2D6 (Homo sapiens) (UniProt P10635); assay: qHTS Assay for Inhibitors and Substrates of Cytochrome P450 2D6 (AID 891); settings: recombinant CYP2D6, luciferin-ME EGE luminescence; series mostly up to 57.1 µM; also: potency is read from the fitted curve at half-maximal effect; nearly all actives have a fitted effect of over 60% in size
How it was run: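 Human CYP2D6 (5 nM) with 30 uM Luciferin-ME EGE (at Km) in 100 mM KPO4, compound preincubated 10 min, then NADPH regeneration system for 60 min at room temperature. Luciferin read by luminescence; normalized to 1.43 uM quinidine.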

[17] = molecular target: Cytochrome P450 2C9 (Homo sapiens) (UniProt P11712); assay: qHTS Assay for Inhibitors and Substrates of Cytochrome P450 2C9 (AID 883); settings: recombinant CYP2C9, luciferin-H luminescence, 60 min; series mostly up to 57.1 µM; also: potency is read from the fitted curve at half-maximal effect; nearly all actives have a fitted effect of over 60% in size
How it was run: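 Luminescent read-out of deoxyluciferin hydroxylation, normalized to 57uM sulphaphenazole (AC100). Reaction: 10nM enzyme, 100uM Luciferin-H (equal to KM), 25mM KPO4, 10 min compound preincubation, then 60 min with NADPH regeneration, both at 37C.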

[18] = qHTS Assay for Identification of Small Molecule Agonists for Hypoxia Response Element Signaling Pathway (AID 914; active = well fitted activation curve with a large enough effect in the signal ratio, with a control signal flat, not every such curve was filed as active; the % refers to the signal ratio; also: potency is read from the fitted curve at half-maximal effect; as to activation: % of control where 0% means no effect); settings: ME-180 (cervical carcinoma) HRE-bla reporter, beta-lactamase ratio, CoCl2, 17 h; activation: active compounds read high
How it was run: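 HRE-bla ME-180 assay for agonist-like enhancement of an EC50 CoCl2 stimulus: 17 h at 37 degrees Celsius, CCF4 for 2.5 h, ratiometric 460/530 nm signal converted to %Activity and fitted to AC50.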

[19] = molecular target: Cytochrome P450 2C19 (Homo sapiens) (UniProt P33261); assay: qHTS Assay for Inhibitors and Substrates of Cytochrome P450 2C19 (AID 899); settings: recombinant CYP2C19, luciferin-H EGE luminescence; series mostly up to 57.1 µM; also: potency is read from the fitted curve at half-maximal effect; nearly all actives have a fitted effect of over 60% in size
How it was run: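 Luminescence readout of luciferin formed from 10uM Luciferin-H EGE (KM level) by 5 nM CYP2C19 in 50mM KPO4. 60 min NADPH-driven reaction at 37C after 10 min compound preincubation; data scaled to 57uM ketoconazole inhibition.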

Sequence of Cytochrome P450 3A4 (Homo sapiens) (P08684 whole entry, looked up): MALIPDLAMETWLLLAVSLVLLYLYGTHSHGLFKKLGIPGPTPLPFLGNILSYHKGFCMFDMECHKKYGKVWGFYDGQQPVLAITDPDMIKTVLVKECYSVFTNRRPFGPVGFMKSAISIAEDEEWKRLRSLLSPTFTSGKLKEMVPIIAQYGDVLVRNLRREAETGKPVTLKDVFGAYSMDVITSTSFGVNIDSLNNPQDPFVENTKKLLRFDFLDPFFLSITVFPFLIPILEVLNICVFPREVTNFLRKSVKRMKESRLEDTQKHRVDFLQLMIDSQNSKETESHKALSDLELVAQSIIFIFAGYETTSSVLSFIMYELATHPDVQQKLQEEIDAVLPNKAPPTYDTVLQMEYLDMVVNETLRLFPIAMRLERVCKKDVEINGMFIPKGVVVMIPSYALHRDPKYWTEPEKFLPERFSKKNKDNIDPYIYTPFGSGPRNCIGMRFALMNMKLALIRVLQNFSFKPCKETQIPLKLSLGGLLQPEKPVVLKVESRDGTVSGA
Sequence of 3',5'-cyclic-AMP phosphodiesterase 4B (Homo sapiens) (Q07343 whole entry, looked up): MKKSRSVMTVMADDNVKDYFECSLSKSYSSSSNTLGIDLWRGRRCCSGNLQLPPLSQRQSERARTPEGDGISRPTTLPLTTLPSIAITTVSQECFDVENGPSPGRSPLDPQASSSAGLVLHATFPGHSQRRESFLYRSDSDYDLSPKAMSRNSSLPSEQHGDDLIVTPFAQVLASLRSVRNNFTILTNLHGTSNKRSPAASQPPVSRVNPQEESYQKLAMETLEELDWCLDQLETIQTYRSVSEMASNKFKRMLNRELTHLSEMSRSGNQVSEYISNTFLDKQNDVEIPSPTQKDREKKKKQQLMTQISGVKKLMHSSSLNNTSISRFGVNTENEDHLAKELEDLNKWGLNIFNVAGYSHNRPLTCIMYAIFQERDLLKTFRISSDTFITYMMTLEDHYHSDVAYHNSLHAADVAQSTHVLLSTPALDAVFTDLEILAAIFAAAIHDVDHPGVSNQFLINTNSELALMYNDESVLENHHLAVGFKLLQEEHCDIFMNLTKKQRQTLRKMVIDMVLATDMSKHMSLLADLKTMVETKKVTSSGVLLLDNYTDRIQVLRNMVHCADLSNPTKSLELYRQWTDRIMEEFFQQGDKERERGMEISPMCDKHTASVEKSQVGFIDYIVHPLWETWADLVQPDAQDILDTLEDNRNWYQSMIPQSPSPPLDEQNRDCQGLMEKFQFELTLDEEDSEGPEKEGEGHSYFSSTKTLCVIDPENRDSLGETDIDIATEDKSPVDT
Sequence of Dual specificity protein kinase CLK4 (Homo sapiens) (Q9HAZ1 whole entry, looked up): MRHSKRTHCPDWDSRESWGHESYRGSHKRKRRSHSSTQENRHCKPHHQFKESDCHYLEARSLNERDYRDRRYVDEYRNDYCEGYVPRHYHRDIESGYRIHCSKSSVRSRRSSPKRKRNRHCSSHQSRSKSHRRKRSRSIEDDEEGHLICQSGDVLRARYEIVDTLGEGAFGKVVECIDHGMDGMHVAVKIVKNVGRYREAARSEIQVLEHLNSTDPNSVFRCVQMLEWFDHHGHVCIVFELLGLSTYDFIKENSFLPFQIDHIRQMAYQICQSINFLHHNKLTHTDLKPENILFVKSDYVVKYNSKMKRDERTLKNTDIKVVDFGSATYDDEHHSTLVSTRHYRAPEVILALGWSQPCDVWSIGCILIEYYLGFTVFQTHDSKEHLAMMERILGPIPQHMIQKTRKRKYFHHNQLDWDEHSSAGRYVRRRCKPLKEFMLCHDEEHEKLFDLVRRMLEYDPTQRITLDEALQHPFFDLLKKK
Sequence of Cytochrome P450 1A2 (Homo sapiens) (P05177 whole entry, looked up): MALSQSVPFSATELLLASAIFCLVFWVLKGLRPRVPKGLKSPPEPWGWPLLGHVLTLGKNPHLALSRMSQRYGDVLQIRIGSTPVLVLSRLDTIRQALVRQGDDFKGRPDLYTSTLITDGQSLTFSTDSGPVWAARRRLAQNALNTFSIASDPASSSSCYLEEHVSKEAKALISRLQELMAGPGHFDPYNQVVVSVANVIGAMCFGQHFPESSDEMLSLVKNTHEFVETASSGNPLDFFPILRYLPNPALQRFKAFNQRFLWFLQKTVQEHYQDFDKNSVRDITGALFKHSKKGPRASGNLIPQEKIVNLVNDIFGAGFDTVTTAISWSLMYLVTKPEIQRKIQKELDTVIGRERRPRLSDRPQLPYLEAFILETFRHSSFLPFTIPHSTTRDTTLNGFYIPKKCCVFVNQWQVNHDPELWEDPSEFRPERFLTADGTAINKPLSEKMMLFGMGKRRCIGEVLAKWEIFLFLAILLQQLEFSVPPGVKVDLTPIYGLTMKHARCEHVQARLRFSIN
Sequence of Glucocorticoid receptor (Homo sapiens) (P04150 whole entry, looked up, the tested form may be a part): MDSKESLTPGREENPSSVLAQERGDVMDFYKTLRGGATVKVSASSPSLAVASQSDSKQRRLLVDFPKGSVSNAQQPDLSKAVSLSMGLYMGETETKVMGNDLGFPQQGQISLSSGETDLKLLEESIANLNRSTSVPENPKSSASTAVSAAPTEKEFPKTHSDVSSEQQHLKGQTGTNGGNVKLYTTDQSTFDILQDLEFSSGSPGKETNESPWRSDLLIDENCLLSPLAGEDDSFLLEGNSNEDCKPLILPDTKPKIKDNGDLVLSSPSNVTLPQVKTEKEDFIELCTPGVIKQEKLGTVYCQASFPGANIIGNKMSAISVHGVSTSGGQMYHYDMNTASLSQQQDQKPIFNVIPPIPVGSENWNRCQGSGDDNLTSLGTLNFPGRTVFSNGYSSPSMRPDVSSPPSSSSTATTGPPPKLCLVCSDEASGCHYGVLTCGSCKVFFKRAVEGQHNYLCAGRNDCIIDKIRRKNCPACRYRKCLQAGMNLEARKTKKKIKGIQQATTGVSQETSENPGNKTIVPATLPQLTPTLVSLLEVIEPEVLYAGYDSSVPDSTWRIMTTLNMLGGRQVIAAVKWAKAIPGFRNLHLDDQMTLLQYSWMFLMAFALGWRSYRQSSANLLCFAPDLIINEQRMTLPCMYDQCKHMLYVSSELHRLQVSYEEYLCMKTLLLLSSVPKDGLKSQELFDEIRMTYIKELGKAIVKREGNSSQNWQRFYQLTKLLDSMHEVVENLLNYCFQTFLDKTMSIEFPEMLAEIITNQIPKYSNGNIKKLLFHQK
Sequence of Ubiquitin carboxyl-terminal hydrolase 1 (Homo sapiens) (O94782 whole entry, looked up): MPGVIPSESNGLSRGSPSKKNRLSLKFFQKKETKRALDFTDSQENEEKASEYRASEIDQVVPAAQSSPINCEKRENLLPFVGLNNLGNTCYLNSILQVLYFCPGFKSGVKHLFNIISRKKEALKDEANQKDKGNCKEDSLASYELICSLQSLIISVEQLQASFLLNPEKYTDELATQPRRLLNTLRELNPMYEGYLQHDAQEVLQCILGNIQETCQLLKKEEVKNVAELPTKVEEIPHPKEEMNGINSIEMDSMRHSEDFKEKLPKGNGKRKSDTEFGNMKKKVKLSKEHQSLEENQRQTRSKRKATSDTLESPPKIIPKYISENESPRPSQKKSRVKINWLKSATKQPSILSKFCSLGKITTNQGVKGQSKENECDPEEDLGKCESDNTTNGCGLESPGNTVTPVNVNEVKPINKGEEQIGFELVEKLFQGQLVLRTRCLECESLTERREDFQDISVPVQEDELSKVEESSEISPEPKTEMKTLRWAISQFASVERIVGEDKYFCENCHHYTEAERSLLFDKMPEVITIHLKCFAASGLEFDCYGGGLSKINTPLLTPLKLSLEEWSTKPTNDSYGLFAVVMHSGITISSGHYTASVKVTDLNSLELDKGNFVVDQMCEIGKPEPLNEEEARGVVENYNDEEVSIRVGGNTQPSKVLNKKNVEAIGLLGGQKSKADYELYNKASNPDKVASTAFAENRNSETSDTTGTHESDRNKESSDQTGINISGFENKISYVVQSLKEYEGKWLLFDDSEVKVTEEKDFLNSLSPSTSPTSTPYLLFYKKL
Sequence of Lysosomal acid glucosylceramidase (Homo sapiens) (P04062 whole entry, looked up): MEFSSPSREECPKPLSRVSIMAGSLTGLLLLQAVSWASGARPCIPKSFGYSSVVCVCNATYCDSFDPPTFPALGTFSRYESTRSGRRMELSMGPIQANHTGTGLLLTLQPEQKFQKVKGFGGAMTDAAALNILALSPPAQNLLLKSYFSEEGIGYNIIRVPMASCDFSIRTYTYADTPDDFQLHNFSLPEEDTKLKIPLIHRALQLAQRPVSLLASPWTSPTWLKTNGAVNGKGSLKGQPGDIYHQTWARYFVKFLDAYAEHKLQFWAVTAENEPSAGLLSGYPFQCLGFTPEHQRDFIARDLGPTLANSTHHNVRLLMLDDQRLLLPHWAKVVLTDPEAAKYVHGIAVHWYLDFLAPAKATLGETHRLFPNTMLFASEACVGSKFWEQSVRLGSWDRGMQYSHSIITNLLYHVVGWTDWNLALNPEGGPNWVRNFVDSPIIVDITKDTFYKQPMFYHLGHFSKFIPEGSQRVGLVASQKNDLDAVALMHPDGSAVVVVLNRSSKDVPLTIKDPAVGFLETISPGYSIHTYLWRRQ
Sequence of Cytochrome P450 2D6 (Homo sapiens) (P10635 whole entry, looked up): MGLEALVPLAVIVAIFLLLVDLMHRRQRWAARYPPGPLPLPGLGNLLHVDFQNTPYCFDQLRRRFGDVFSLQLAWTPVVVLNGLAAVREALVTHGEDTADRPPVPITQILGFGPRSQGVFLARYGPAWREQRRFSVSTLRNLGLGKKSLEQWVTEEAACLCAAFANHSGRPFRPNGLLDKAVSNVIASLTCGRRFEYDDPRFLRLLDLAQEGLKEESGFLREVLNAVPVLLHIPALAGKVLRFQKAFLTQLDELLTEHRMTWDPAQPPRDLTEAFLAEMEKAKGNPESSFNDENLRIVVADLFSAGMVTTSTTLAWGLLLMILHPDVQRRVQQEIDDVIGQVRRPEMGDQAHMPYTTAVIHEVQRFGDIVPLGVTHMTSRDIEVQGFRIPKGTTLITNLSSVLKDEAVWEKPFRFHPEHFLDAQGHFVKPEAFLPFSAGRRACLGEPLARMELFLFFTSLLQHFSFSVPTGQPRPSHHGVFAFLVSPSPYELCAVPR

Structure (SMILES)	Potency [1] [µM]	activity change, negative = inhibition [2] [%]	activity change, negative = inhibition [3] [%]	outcome [4]	Potency [5] [µM]	Potency [6] [µM]	Potency [7]	Potency [8]	Potency [9]	Potency [10]	Potency [11]	Potency [12]	Potency [13]	Potency [14]	outcome [15]	Potency [16]	Potency [17]	Potency [18]	activation [18] [%]	Potency [19]
CN1CCN(c2ncc3nc(-c4cccc(C#N)c4)c(=O)n(CCc4ccccc4)c3n2)CC1	> 11.4	11.8	-0.0285	inactive	> 9.22	> 46	inactive	inactive	inactive	inactive	inactive									
Cc1nc2cnc(Oc3cccc(Cl)c3)nc2n(Cc2ccc(F)cc2)c1=O	> 11.4		-21.7	inactive	> 9.22	> 46	inactive	inactive	inactive	inactive										
Cc1cccc(CNc2ncncc2-c2ccccc2C)c1		-10	-10.9	inactive	> 46	> 46		inactive	inactive	inactive		2.51 µM (active)	inactive	0.398 µM (active)	inactive	3.98 µM (active)				
COCCn1c(=O)c(-c2cccs2)nc2cnc(Oc3ccccc3)nc21	> 11.4	16.7			> 9.22	> 46	inactive	inactive	inactive	inactive	inactive	2 µM (active)			inactive		3.98 µM (active)	3.16 µM (active)		
O=c1c(CCc2ccccc2)nc2cnc(N3CCOCC3)nc2n1-c1ccccc1	> 11.4	1.07	1.96	inactive	> 9.22	> 46		inactive	inactive	inactive	inactive		inactive						-5.71	
CCNc1ncc2ncc(=O)n(Cc3ccc(F)cc3)c2n1	> 11.4	-23.6	3		> 9.22	> 46	inactive	7.94 µM (active)	6.31 µM (active)	11.2 µM (active)	inactive	1 µM (active)	inactive		inactive					
CN(C)c1ccc(-c2cncnc2NCCN2CCOCC2)cc1	> 11.4			inactive	> 46	> 46	inactive	inactive	inactive	inactive	inactive	15.8 µM (active)		3.16 µM (active)	inactive			1.26 µM (active)		6.31 µM (active)
CCNc1ncc2nc(-c3ccccc3)c(=O)n(CCC#N)c2n1	> 11.4	-3.6	27.9		> 9.22	> 46		inactive	inactive	inactive	inactive	3.16 µM (active)	inactive		inactive	0.501 µM (active)				
COc1cccc(Cn2c(=O)cnc3cnc(Nc4cccc(OC)c4)nc32)c1	> 11.4		15.4	inactive	> 9.22	> 46	inactive	2.24 µM (active)	2.24 µM (active)	2 µM (active)		3.98 µM (active)	inactive	2 µM (active)	inactive		2 µM (active)			3.98 µM (active)
COc1ccccc1-c1nccc(NCc2cccs2)n1	> 2.29	15.8	-12.7	inactive	> 46	> 46		inactive	inactive	inactive										
COc1cccc(Nc2ncc3nc(-c4cccs4)c(=O)n(C[C@H]4CCCO4)c3n2)c1	> 11.4		-15.5	inactive		> 46	inactive	inactive	inactive	inactive										
COc1ccc(Oc2ncc3nc(-c4cc(F)cc(F)c4)c(=O)n(C4CC4)c3n2)cc1	> 11.4	-9.27	-5.46	inactive	> 9.22	> 46	inactive	inactive	inactive	inactive	inactive		inactive							
CN1CCN(c2ncnc3ccc(-c4ccccc4C(F)(F)F)cc23)CC1	> 11.4		-19.6	inactive	> 46	> 46	inactive	inactive	inactive	inactive	inactive		inactive							
COc1ccc(-c2nc3cnc(N4CCN(C)CC4)nc3n(CCc3ccccc3)c2=O)cc1	> 11.4				> 9.22	> 46	inactive	inactive	inactive	inactive		inactive	inactive	inactive				3.16 µM (active)		
